Reference: PubChem BioAssay (NCATS)
Results filed as inconclusive are left out. The source made the active and inactive calls. Unless noted, the call rests on the fitted dose curve; in most records, active means well fitted curve in the direction sought with a large enough effect; inconclusive means small, poorly fitted or top-dose-only effect, or another doubt; inactive means no such curve, though single readings can be large; an effect the other way counts as inactive or inconclusive.

Key:
[1] = target: Peptidyl-prolyl cis-trans isomerase NIMA-interacting 1 (Homo sapiens) (UniProt Q13526); assay: qHTS Validation Assay to Find Inhibitors of Pin1 (AID 504536; active means well fitted inhibition curve with a large enough effect in the polarisation, with a control signal flat, not every such curve was filed as active; the % refers to the polarisation; further: potency means the concentration at half of the fitted maximal effect)
Chain of Peptidyl-prolyl cis-trans isomerase NIMA-interacting 1 (Homo sapiens) (Q13526 whole entry, looked up): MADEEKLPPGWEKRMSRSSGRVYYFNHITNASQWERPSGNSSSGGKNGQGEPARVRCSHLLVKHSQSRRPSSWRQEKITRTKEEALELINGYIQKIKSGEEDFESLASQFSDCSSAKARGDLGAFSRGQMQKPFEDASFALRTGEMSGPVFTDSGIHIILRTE
Method in brief: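 Fluorescence polarization competition: compounds (titration) displace HiFluor-488-labeled Pin1-1b peptide from Pin1 (0.3 uM final) in pH 7.5 HEPES buffer with DTT, 10 min at room temperature; %Activity normalized to no-enzyme wells, curves fitted.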

[2] = target: Phosphoglycerate kinase, glycosomal (Trypanosoma brucei brucei) (UniProt P07378); assay: qHTS Validation Assay to Find Inhibitors of Phosphoglycerate Kinase (AID 504547); further: potency means the concentration at half of the fitted maximal effect
Chain of Phosphoglycerate kinase, glycosomal (Trypanosoma brucei brucei) (P07378 whole entry, looked up): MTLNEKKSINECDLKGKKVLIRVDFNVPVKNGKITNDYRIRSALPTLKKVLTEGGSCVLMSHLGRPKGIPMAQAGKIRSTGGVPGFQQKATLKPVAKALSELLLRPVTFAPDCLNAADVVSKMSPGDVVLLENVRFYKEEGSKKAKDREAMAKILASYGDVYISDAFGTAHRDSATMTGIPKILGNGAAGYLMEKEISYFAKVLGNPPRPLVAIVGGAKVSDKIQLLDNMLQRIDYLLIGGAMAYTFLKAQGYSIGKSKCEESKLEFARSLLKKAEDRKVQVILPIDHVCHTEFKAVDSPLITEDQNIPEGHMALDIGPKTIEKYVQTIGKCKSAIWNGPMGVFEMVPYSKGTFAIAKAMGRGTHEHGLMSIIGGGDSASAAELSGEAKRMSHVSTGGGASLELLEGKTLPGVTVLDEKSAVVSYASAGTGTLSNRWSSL
Method in brief: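 PGK activity was coupled to GAPDH (100nM final), which generates the unstable substrate 1,3-bisphosphoglycerate in-well. Reactions ran 60 minutes at room temperature in 100mM TEA pH 7.6, 5mM MgCl2, 0.01% Tween-20, then Kinase-Glo Plus luminescence was read.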

[3] = target: phosphoglycerate mutase (Leishmania major) (UniProt Q4Q090); assay: qHTS Validation Assay to Find Inhibitors of Phosphoglycerate Mutase (AID 504548); settings: Potency: inhibition qHTS;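 further: end-point luminescence from Kinase-GloPlus after the PGAM reaction; series mostly up to about 58 µM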
Chain of phosphoglycerate mutase (Leishmania major) (Q4Q090 1-553): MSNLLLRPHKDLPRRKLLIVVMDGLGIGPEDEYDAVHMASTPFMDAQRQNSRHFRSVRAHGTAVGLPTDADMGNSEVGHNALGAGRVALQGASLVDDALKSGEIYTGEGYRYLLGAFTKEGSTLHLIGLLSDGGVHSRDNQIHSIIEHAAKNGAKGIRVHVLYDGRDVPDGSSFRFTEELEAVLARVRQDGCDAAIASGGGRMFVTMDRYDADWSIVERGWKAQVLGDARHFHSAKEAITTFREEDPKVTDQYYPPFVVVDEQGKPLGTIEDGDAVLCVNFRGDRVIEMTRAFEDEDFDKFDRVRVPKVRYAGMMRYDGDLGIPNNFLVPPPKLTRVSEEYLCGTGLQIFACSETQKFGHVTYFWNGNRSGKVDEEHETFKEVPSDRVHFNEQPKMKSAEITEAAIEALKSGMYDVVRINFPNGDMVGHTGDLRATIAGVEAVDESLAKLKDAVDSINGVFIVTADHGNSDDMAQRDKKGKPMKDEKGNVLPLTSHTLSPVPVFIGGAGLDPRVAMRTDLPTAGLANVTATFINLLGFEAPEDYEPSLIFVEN
Method in brief: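 Inhibition of L. major PGAM was assessed by Kinase-GloPlus luminescence following a 45-minute room-temperature reaction with enzyme at 1.25nM final.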

[4] = target: Ubiquitin carboxyl-terminal hydrolase 1 (Homo sapiens) (UniProt O94782); assay: Inhibitors of USP1/UAF1: Pilot qHTS (AID 504865); further: nearly all actives have a fitted effect of over 35% in size; further: potency means the concentration at half of the fitted maximal effect
Chain of Ubiquitin carboxyl-terminal hydrolase 1 (Homo sapiens) (O94782 whole entry, looked up): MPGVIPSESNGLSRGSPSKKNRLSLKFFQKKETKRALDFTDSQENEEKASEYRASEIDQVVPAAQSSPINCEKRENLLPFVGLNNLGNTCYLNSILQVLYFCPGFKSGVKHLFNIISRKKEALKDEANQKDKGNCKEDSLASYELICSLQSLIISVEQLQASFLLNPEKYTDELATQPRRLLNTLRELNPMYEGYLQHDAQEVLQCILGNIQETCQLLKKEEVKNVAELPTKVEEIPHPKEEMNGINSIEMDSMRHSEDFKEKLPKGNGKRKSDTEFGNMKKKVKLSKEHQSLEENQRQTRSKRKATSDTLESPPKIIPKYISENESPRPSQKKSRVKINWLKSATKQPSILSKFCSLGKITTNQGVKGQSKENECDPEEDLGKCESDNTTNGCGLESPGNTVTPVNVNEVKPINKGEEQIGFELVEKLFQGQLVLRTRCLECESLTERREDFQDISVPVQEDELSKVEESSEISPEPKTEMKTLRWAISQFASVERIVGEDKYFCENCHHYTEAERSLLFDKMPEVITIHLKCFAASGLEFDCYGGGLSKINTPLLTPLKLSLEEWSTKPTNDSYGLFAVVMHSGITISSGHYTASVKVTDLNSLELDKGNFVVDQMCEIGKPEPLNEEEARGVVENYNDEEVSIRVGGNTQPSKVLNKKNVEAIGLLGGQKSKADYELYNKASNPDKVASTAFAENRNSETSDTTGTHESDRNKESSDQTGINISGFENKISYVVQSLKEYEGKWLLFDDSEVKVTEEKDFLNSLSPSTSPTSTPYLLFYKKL
Method in brief: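 Kinetic fluorescence assay: 1nM USP1/UAF1, 15 min compound preincubation, then 150nM Ub-Rho; 480/540 nm.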

[5] = qHTS for Inhibitors of ATXN expression: Validation of Cytotoxic Assay (AID 588349);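 further: cells exposed to compound for 72 hr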; further: potency means the concentration at half of the fitted maximal effect
Method in brief: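 HEK293, compound dose series, 72 hr / 37 degrees C; viability via CellTiter Glo (intracellular ATP).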

[6] = qHTS for Inhibitors of ATXN expression: Validation (AID 588378); further: nearly all actives have a fitted effect of over 75% in size; further: potency means the concentration at half of the fitted maximal effect
Method in brief: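 Validation of ATXN2 expression inhibitors uses a cell-based luciferase fusion reporter in HEK293 cells, with 24 h compound exposure and paired viability (fluorescence) and reporter (luminescence) end-point reads.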

[7] = target: Estrogen receptor (Homo sapiens) (UniProt P03372); assay: qHTS assay for small molecule antagonists of estrogen receptor alpha signaling (AID 588513; active means well fitted curve in the direction sought with a large enough effect in the signal ratio, with a control signal flat, not every such curve was filed as active; the % refers to the signal ratio)
Chain of Estrogen receptor (Homo sapiens) (P03372 whole entry, looked up): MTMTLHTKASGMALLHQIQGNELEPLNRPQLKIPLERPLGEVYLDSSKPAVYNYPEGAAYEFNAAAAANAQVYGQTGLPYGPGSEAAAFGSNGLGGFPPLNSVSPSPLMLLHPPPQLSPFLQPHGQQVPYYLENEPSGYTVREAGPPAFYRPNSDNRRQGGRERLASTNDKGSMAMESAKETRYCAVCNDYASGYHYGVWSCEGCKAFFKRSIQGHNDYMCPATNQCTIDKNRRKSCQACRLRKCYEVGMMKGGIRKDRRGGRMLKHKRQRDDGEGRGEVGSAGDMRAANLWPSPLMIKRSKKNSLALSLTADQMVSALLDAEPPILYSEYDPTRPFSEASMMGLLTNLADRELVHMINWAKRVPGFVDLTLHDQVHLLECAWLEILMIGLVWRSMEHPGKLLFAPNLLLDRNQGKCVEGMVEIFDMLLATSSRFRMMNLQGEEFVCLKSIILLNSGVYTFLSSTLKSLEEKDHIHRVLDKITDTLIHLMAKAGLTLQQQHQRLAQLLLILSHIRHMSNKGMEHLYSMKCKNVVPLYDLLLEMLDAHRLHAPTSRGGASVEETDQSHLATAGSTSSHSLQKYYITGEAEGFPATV
Method in brief: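 Cells were plated at 5000/well and incubated 4 h at 37 C. Compounds were added as 1:2 dilution series, duplicates. 17-beta-estradiol (0.5nM final) was added for 18 h before CCF4 detection.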

Measured: Potency

OC[C@H]1O[C@@H](n2cnc3c(NC4CCCC4)ncnc32)[C@H](O)[C@@H]1O
not listed: [7]
inactive: all other assays above

OCC1O[C@H]([S-])[C@H](O)[C@@H](O)[C@@H]1O.[Au+] (some centres not stated)
active: [1] 4.26 µM | [2] 8.49 µM
inactive: [3] | [4]

CCCCC#Cc1nc(NC)c2ncn([C@@H]3O[C@H](CO)[C@@H](O)[C@H]3O)c2n1
not listed: [6] | [7]
inactive: all other assays above

CC(=O)/C=C1\C(=O)N(C)c2ccccc21
inactive: [1] | [2] | [3] | [4]

C=CC(C)=C[C@@]1(C)SC(=O)C(C)=C1O
not listed: [7]
inactive: all other assays above

Cn1ncc(S(=O)(=O)Cc2ccccc2)c(Br)c1=O
inactive: [1] | [2] | [3]
active: [4] 12.6 µM

Nc1nc(Cl)nc2c1ncn2[C@@H]1O[C@H](CO)[C@@H](O)[C@H]1O
not listed: [6] | [7]
inactive: all other assays above

CNC(=O)[C@H]1O[C@@H](n2cnc3c(NCc4cccc(I)c4)ncnc32)[C@H](O)[C@@H]1O
not listed: [6] | [7]
inactive: all other assays above

O=C(O)CC1CC(c2ccccc2)=NO1 (configuration not stated)
not listed: [7]
inactive: all other assays above

Cc1cc(NC2CCCCC2)nc(-n2nc(C)cc2C)n1
not listed: [6] | [7]
inactive: all other assays above

CN1CCc2cccc3c2C1Cc1ccc(O)c(O)c1-3 (configuration not stated)
inactive: [1] | [2] | [3] | [4]

O=C(CCCCCN1CCN(c2ccccc2-c2ccccc2)CC1)NC1CCCc2ccccc21 (configuration not stated)
active: [5] 15.8 µM | [6] 20 µM
not listed: [7]
inactive: all other assays above

CCNC(=O)[C@H]1O[C@@H](n2cnc3c(N)nc(NCCc4ccc(CCC(=O)O)cc4)nc32)[C@H](O)[C@@H]1O
not listed: [7]
inactive: all other assays above

NC(=S)NCCC[C@H](N)C(=O)O
not listed: [7]
inactive: all other assays above

O=C(c1ccc(Cl)cc1)N1CCN(c2ccc([N+](=O)[O-])c3ncccc23)CC1
not listed: [7]
inactive: all other assays above

NC[C@H]1O[C@@H](n2cnc3c(N)ncnc32)[C@H](O)[C@@H]1O
not listed: [7]
inactive: all other assays above

CCCCCCCCCCCCCCCC(=O)OC(CC(=O)O)C[N+](C)(C)C (configuration not stated)
inactive: [1] | [2] | [3]
active: [4] 50.1 µM

CC(C)CC(NP(=O)(O)O[C@@H]1O[C@@H](C)[C@H](O)[C@@H](O)[C@H]1O)C(=O)NC(Cc1c[nH]c2ccccc12)C(=O)O (some centres not stated)
not listed: [7]
inactive: all other assays above

C=CC(=O)c1ccc(CCCCCC)cc1
active: [4] 56.2 µM
not listed: [7]
inactive: all other assays above

Nc1nc(Nc2ccccc2)nc2c1ncn2[C@@H]1O[C@H](CO)[C@@H](O)[C@H]1O
not listed: [7]
inactive: all other assays above

O=C(Nc1ccccc1)c1cc([N+](=O)[O-])ccc1Cl
inactive: all assays above

NC(=O)C1=CN(C2OC(COP(=O)(O)OP(=O)(O)OC[C@H]3O[C@@H](n4cnc5c(N)ncnc54)[C@H](OP(=O)(O)O)[C@@H]3O)C(O)C2O)C=CC1 (some centres not stated)
inactive: [2] | [3] | [4] | [5]
active: [1] 5.36 µM

CNC(=O)[C@H]1O[C@@H](n2cnc3c(NCc4ccc(N)cc4)ncnc32)[C@H](O)[C@@H]1O
not listed: [7]
inactive: all other assays above

Nc1nc(Cl)nc2c1ncn2[C@@H]1O[C@H](COP(=O)(O)OP(=O)(O)OP(=O)(O)O)[C@@H](O)[C@H]1O
active: [1] 30.1 µM
not listed: [7]
inactive: all other assays above

C[N+]1(C)CCC(OC(=O)C(c2ccccc2)c2ccccc2)CC1
not listed: [6] | [7]
inactive: all other assays above

CCCC1(C)C(C#N)(C#N)C1(C#N)C#N
active: [4] 10 µM
inactive: [1] | [2]

Cc1nc2sccn2c(=O)c1CCN1CCC(=C(c2ccccc2)c2ccc(F)cc2)CC1
inactive: [1] | [2] | [3] | [6]
